Potency data for 105 compounds are collected here from PubChem BioAssay AID624202 (National Center for Advancing Translational Sciences (NCATS), 2012).

Screen size: about 380,000 compounds; about 4,000 (1.1%) were called active. A call without a number means that no potency is given here. Inconclusive results (about 3%) are left out. Calls come from the whole dose curve; as a rule, active = well fitted activation curve with a large enough effect; inconclusive = small, poorly fitted or top-dose-only effect; inactive = no such curve, though single readings can be large or run the other way. The sample as a whole holds a higher share of actives than the screen did.
Potency is the fitted concentration of half-maximal effect.

A short description of the experiment: qHTS Assay to Identify Small Molecule Activators of BRCA1 Expression. Note: nearly all actives have a fitted effect of over 80% in size. The conditions noted are these: MCF7-BRCA1-FFLuc reporter, luminescence, 48 h; series mostly up to 46.1 µM. An outline of the steps: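 48 h compound treatment of MCF7-BRCA1-FFLuc cells (phenol-red free MEM, 37 °C), then 15 min with luciferase substrate and luminescence imaging.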
Turning to `CCOc1cc(NC(=O)Nc2ccccc2)c(OCC)cc1NC(=O)CC`, the Potency result is “inactive”.
Next, `O=C(c1ccc2c(c1)N(Cc1ccc(Cl)cc1)C(=O)c1ccccc1S2(=O)=O)N1CCCCC1`: “inactive”; `CNC(=O)c1nnc(Cc2ccc(Cl)cc2)o1`: “inactive”.
The figure for `CCCCC(=O)Nc1ccc2c(c1)OCCO2` is 7.08 µM (active); for `OC(COc1ccc2ccccc2c1)Cn1cncn1` (stereo not given) it is “inactive”; for `S=C(Nc1ccc(Br)cc1)NC1CCN(Cc2ccccc2)CC1` it is “inactive”.
Next, `CSc1nn(Cc2cccc(C)c2)c(N)c1S(=O)(=O)c1ccccc1`: “inactive”; `CC(=O)c1ccc(NC(=O)C2CCN(S(=O)(=O)c3c(C)noc3/C=C/c3ccc(C)cc3)CC2)cc1`: “inactive”; `CCOc1ccc(OCC)c(NC(=O)CN(c2ccc(C)cc2)S(=O)(=O)c2c(C)n[nH]c2C)c1`: “inactive”.
As to `CSc1ccccc1NC(=O)c1cc(C2CC2)on1`, the Potency entry was “inactive”.
For `Cn1cccc1C(=O)OCC(=O)c1ccc(Br)s1`, the Potency was 8.91 µM (active).
For the compound `COc1ccc2c(c1OC)C(=O)N(c1ncn[nH]1)C2`, the Potency entry is “inactive”.
As for `O=C(NC1CCCCC1)c1ccc2c(c1)N(Cc1ccc(Cl)cc1)C(=O)c1ccccc1S2=O` (stereo not given), the Potency entry is “inactive”.
Next, `COc1ccc2c(c1)c(=O)c(C(=O)c1ccccc1)cn2CC(=O)Nc1ccc2c(c1)OCCO2`: “inactive”.
The entry for `O=C(CSc1nc(=O)n(Cc2cccnc2)c2c1CCC2)Nc1ccc(F)cc1F` is “inactive”.
The entry for `CCCCOc1ccc(C(=O)Nc2cccc(-c3nc4ccccc4o3)c2C)cc1` is “inactive”.
For `O=C(Nc1ccccc1)c1ccc(NC(=O)c2cccs2)cc1`, the Potency was 7.94 µM (active).
For the compound `COc1ccc(NCCc2ccccn2)cc1`, the Potency was 12.6 µM (active).
Next, `CCCCNC(=O)CSc1nccn1Cc1ccccc1`: “inactive”; `C/C(=C/c1ccccc1)C(=O)N1CCN(c2ccccc2)CC1`: “inactive”; `OC(COc1ccc2ccccc2c1)CN1CCOCC1` (stereo not given): 11.2 µM (active).
The entry for `Cc1cc(NC(=O)c2ccc(-c3ccc(Cl)cc3)o2)cc(-c2nc3ncccc3o2)c1O` is “inactive”.
In the case of `O=C(c1noc2c1CCCC2)N1CCc2ccccc2C1`, the Potency was 5.62 µM (active).
With `O=C(NCCC1=CCCCC1)c1ccc(Cl)c([N+](=O)[O-])c1`, the Potency was 7.94 µM (active).
Take `CN(C(=O)c1ccccn1)c1nnc(-c2ccccn2)s1`: the Potency was 11.2 µM (active).
`Cc1ccc(S(=O)(=O)NCC(=O)Nc2ccc3c(c2)OCCO3)cc1`: the Potency result is “inactive”.
The figure for `Cc1ccc(O)c(NC(=O)c2cc(-c3ccco3)on2)c1` is 5.62 µM (active); for `COc1ccc(-n2c(SCC(N)=O)nc3c(oc4ccccc43)c2=O)cc1` it is “inactive”.
`CCC(C)(C)NC(=O)C(c1ccccn1)N(C(=O)c1csnn1)c1ccccc1` (stereo not given): the Potency entry is “inactive”.
Next, `CC(C)CC(=O)Nc1ccc(Cc2ccncc2)cc1`: “inactive”; `CC(=O)NN=C(C)c1ccc(NC(=O)C2CC2)cc1`: “inactive”.
Next, `COc1ccc(S(=O)(=O)Nc2cccc3cccnc23)c(N)c1`: “inactive”.
Consider `O=C(Nc1c(-c2ccc(F)cc2)nc2ccccn12)c1cccc(F)c1`, for which the Potency entry was “inactive”.
Regarding `Cc1snc(SCc2c(F)cccc2Cl)c1C#N`, the Potency entry is “inactive”.
Regarding `C/C(Cc1ccccc1)=N\NC(=O)CNC(=O)c1ccc2c(c1)OCCO2`, the Potency result was “inactive”.
As to `CC(C)(C)C1CCC(C(=O)NCC(c2cccs2)N2CCOCC2)CC1` (stereo not given), the Potency result was “inactive”.
The entry for `CN(CCOc1ccccc1)C(=O)c1cc(COc2c(F)cccc2F)on1` is “inactive”.
Next, `CN(C)c1ccc(C=Nc2ccc(/C=C/c3ccnc4ccccc34)cc2)cc1`: “inactive”.
For `COc1cccc(CC(=O)OCC(=O)NCc2ccc3c(c2)OCO3)c1`, the Potency entry is “inactive”.
The entry for `O=C(CSc1nnc(-c2ccncc2)n1-c1ccccc1)Nc1ccc(Cl)c(Cl)c1` is “inactive”; for `CCS(=O)(=O)N1CCc2cc(C(=O)NCc3ccc(OC)cc3)ccc21` it is “inactive”.
The entry for `CCN(CC(=O)NCCc1ccccc1)S(=O)(=O)c1ccc(C)cc1` is “inactive”; for `O=CN1CCN(C(=O)c2ccc3c(c2)OCO3)CC1` it is “inactive”.
Next, `COc1cc(-c2nnn(CC(=O)NCc3ccccc3)n2)cc(OC)c1OC`: “inactive”.
As for `O=C1N(Cc2ccccc2)c2ccc(Cl)cc2C1(O)c1c[nH]c2ccccc12` (stereo not given), the Potency entry was “inactive”.
Next, `CN(C)c1ccc(/C=C/c2sc3ccccc3[n+]2C)cc1`: “inactive”; `COc1cc2nc(N3CCCN(C)CC3)nc(NC(C)C)c2cc1OC`: “inactive”.
Next, `COC(=O)c1ccc(/C=C/c2c(-c3ccc(OC)cc3)sc3ccccc23)cc1`: “inactive”; `CCCCCCCNc1ccc(/C=C/c2ccnc3ccccc23)cc1`: “inactive”.
The figure for `N#CC(=C1CCCC1)c1nc(-c2ccc(Cl)cc2)cs1` is 6.31 µM (active); for `O=C(Nc1ccc(F)cc1F)c1ccc2c(=O)n3c(nc2c1)CCCCC3` it is “inactive”; for `COc1ccccc1CNS(=O)(=O)c1cc(C(=O)NCc2ccccn2)c(Cl)cc1Cl` it is “inactive”.
For `Cc1nc2ccc(S(=O)(=O)NC(C(=O)NCc3ccccc3Cl)C(C)C)cc2s1` (stereo not given), the Potency entry is “inactive”.
Turning to `C/C(=N\NC(=O)c1ccc2ccccc2c1)c1cccnc1`, the Potency is 10 µM (active).
The entry for `CCN(C(=O)Cn1cnc2sc(C)c(S(=O)(=O)N3CCN(c4ncccn4)CC3)c2c1=O)c1ccccc1F` is “inactive”; for `Cc1nn(C(=O)c2c(F)cccc2F)c(C)c1S(=O)(=O)N1CCOCC1` it is “inactive”.
The entry for `O=C(COC(=O)c1ccccn1)NNC(=O)c1ccc([N+](=O)[O-])cc1` is “inactive”; for `Fc1ccc(COc2ccc(-c3nnco3)cc2)cc1` it is 11.2 µM (active).
The entry for `Nc1ccc(/C=C/c2ccnc3ccccc23)c([N+](=O)[O-])c1` is “inactive”; for `CCn1c2ccc(F)cc2c2nnc(SCCN3CCOCC3)nc21` it is “inactive”.
In the case of `CC1CCN(c2ccc(C(=O)Nc3nnc(C4CC4)s3)cc2[N+](=O)[O-])CC1`, the Potency entry was “inactive”.
Turning to `O=C(Nc1ccc([N+](=O)[O-])cc1)c1cnn2c1NC(=C1CC1)C=C2C(F)F`, the Potency entry is “inactive”.
The figure for `CCCNC(=O)c1c(Cl)cnn1-c1ccc(C)cc1` is 10 µM (active); for `Cc1ccccc1NC(=O)Cn1c(=O)n(CCc2ccccc2)c(=O)c2ccccc21` it is “inactive”; for `CC(=O)c1cccc(NC(=O)c2nc(-c3ccccc3)n(-c3cccc(C)c3)n2)c1` it is “inactive”.
Next, `Cc1ccc(CCNC(=O)Cn2c(-c3cccs3)cc3cc(F)ccc32)cc1`: “inactive”; `Cc1cc(C)cc(NC(=O)CCS(=O)(=O)c2cc3c4c(c2)CCN4C(=O)CC3)c1`: “inactive”.
Next, `CC(C)(C)c1ccc(Oc2ccc(N)cc2)cc1`: “inactive”.
For `Cc1ccccc1CCNC(=O)C1CCN(c2nc3ccccc3nc2C(F)(F)F)CC1`, the Potency entry was “inactive”.
The entry for `O=C1CC(c2ccccc2)CC2=C1C(c1ccco1)n1nc(C(F)(F)F)nc1N2` (stereo not given) is “inactive”; for `O=c1cc2nc(-c3ccccc3)nc(SCCOc3ccc(Cl)cc3)n2[nH]1` it is “inactive”; for `CC(=O)Nc1ccc2nc(SCCOc3cc(C)cc(C)c3)sc2c1` it is “inactive”.
The figure for `CCn1nnnc1SCC(=O)c1ccc(C)cc1C` is 6.31 µM (active); for `COc1ccccc1C(=O)NC(=S)NC12CC3CC(CC(C3)C1)C2` it is “inactive”.
The entry for `CCc1ccccc1NC(=O)c1cc(-c2ccc3c(c2)OCO3)on1` is “inactive”.
For the compound `COc1ccc(Cl)cc1NC(=O)CSc1nc(-c2cccs2)cc(C(F)(F)F)n1`, the Potency entry is “inactive”.
Regarding `CCOC(=O)c1cccc(NS(=O)(=O)c2cc(-c3cnc(C)o3)ccc2OC)c1`, the Potency result is “inactive”.
Next, `CCC(C)N(c1ccc(/C=C/c2ccnc3ccccc23)cc1)C(C)CC` (stereo not given): “inactive”; `CCN(c1cccc(C)c1)S(=O)(=O)c1ccc(-c2coc(C)n2)cc1`: “inactive”; `O=C(Nc1ccc2c(c1)OCCO2)C1CCCC1`: “inactive”.
Next, `Cc1nc(NC(=O)C2CCCCC2)sc1C`: 12.6 µM (active); `COc1ccccc1CNC(=O)CCn1c(=O)c2ccccc2n(CC(=O)Nc2cccc(Cl)c2)c1=O`: “inactive”.
As to `Oc1ccc(Cl)cc1C1C=C(c2ccc3c(c2)OCO3)NC(c2ccc(F)c(Br)c2)N1` (stereo not given), the Potency entry is “inactive”.
The entry for `Cc1cccc(OCC(O)Cn2c(=N)n(CCN3CCOCC3)c3ccccc32)c1` (stereo not given) is “inactive”; for `CC(C)CC(=O)NC(=S)Nc1ccc(F)cc1F` it is “inactive”; for `Cc1cccc(NC(=O)CSCC(=O)Nc2nnc(C3CC3)s2)c1` it is “inactive”.
Next, `Fc1cc(F)c2nc(N3CCOCC3)sc2c1`: 12.6 µM (active); `Cc1ccc(C(=O)NNC2=Nc3cc([N+](=O)[O-])ccc3OC2)cc1`: “inactive”.
Next, `CCOc1ccc(C(=O)CCC(=O)NC2=NCCS2)cc1`: “inactive”.
As for `COc1ccc(CNc2nc(-c3ccccc3)nn2C(=O)c2ccccc2OC)cc1`, the Potency result is “inactive”.
On to `O=C(NCCCc1ccccc1)c1cc(COc2c(F)cccc2F)on1`, for which the Potency is 12.6 µM (active).
Regarding `CCC(C)c1ccc(NC(=O)COC(=O)C2CCCC2)cc1` (stereo not given), the Potency entry is “inactive”.
The entry for `CCN(CC)S(=O)(=O)c1ccc2c(c1)c(=O)c(C(=O)N1CCN(c3cccc(Cl)c3)CC1)cn2C` is “inactive”; for `Cc1nn2cc(-c3ccc(Cl)cc3)cnc2c1Br` it is 8.91 µM (active); for `CC(C)NC(=O)CSc1ccccc1C(=O)NCc1ccc2c(c1)OCO2` it is “inactive”.
The entry for `CS(=O)(=O)N1CCc2cc(C(=O)Nc3ccccc3)ccc21` is “inactive”.
With `O=C(C1CC1)N1CCc2cc(Br)cc(S(=O)(=O)N3CCN(c4ccccc4F)CC3)c21`, the Potency result is “inactive”.
The entry for `CCOc1ccc(NC(=O)Cn2c(C)ccc(C#N)c2=O)cc1` is “inactive”; for `CCCCN(C)S(=O)(=O)c1ccc(C(=O)Nc2sc3c(c2C(N)=O)CC(C)(C)NC3(C)C)cc1` it is “inactive”.
As to `Fc1ccc2nc(N3CCCCC3)sc2c1`, the Potency was 4.47 µM (active).
Next, `Cc1ccc(C)c(NC(=S)NNC(=S)Nc2ccc(C(C)C)cc2)c1`: “inactive”.
Next, `COC(=O)c1ccccc1NS(=O)(=O)c1ccc2c(c1)CCCN2C(C)=O`: “inactive”.
Next, `O=C(COc1ccc(Cl)cc1)NCCSc1ccccc1`: “inactive”; `COc1ccc(CN(Cc2ccccc2)C(=O)c2ccc(O)cc2)cc1COc1ccc(NC(C)=O)cc1`: “inactive”.
On to `C/C(=N/NC(=S)Nc1ccccc1)c1ccc2c(c1)OCO2`, for which the Potency result was “inactive”.
